Assay results: PubChem BioAssay AID492949 (National Center for Advancing Translational Sciences (NCATS), 2010)
Inconclusive results are not listed. A call without a number means that no potency is given here. Activity calls are given as the source filed them. The call rests on the fitted dose curve; in most records, active means well fitted activation curve with a large enough effect; inconclusive means small, poorly fitted or top-dose-only effect; inactive means no such curve, though single readings can be large or run the other way.

Each compound was assayed against Relaxin receptor 1 (Homo sapiens) (UniProt Q9HBX9) (assay: qHTS Assay for Agonists of the Relaxin Receptor RXFP1: THP1 Hit Validation). Conditions: THP1-RXFP1 cells, cAMP TR-FRET, 30 min; series mostly up to 115 µM.
Summary of the method: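 EC50s come from Hill-equation fits of data normalized between buffer (basal) and 29 nM porcine relaxin (100%). cAMP was measured by competitive TR-FRET in lysates of RXFP1-transfected THP1 cells after 30 min compound exposure, with Ro 20174 present.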
Further: nearly all actives have a fitted effect of over 60% in size.
Potency means the concentration at half of the fitted maximal effect.

Sequence of Relaxin receptor 1 (Homo sapiens) (Q9HBX9 whole entry, looked up): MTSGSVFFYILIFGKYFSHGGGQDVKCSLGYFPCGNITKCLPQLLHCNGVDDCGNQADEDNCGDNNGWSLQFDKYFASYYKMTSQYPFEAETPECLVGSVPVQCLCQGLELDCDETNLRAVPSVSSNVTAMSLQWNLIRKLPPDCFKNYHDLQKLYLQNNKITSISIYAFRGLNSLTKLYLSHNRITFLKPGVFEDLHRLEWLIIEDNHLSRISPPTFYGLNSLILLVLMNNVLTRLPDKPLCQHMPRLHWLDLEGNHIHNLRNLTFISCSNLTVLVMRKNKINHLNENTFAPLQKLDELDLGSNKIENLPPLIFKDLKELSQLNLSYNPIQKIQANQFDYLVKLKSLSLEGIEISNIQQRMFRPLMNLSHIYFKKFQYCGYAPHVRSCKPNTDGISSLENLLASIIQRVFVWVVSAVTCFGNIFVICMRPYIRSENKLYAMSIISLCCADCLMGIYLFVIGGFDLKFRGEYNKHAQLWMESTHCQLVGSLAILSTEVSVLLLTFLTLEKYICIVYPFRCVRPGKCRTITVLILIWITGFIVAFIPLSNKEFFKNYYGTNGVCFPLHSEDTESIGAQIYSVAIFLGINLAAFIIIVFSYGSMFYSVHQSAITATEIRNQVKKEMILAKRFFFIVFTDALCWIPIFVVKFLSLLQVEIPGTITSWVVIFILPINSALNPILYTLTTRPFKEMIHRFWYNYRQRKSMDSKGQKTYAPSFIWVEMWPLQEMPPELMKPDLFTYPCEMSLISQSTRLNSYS

Row | Compound | Potency
1 | O=C(Nc1ccccc1C(=O)NCCN1CCOCC1)c1ccco1 | inactive
2 | O=C(Nc1ccccc1C(=O)N1CCN(c2ccccc2)CC1)c1ccco1 | inactive
3 | Nc1ncnc2c1ncn2C1OC(CO)C(O)C1O (stereo not drawn) | inactive
4 | Cc1ccc2cc(CN(C(=O)c3cccs3)c3ccccc3)c(=O)[nH]c2c1 | inactive
5 | COc1ccc(Nc2ncc(C#N)c(N)n2)c(OC)c1 | inactive
6 | COc1ccccc1CNS(=O)(=O)c1cc(CN2C(=O)c3cccnc3C2=O)ccc1OC | 17.4 µM (active)
7 | c1ccc(COn2nnc3ccccc32)c(COn2nnc3ccccc32)c1 | inactive
8 | O=C(OCc1nc2ccsc2c(=O)[nH]1)c1cccc(S(=O)(=O)N2CCOCC2)c1 | 43.6 µM (active)
9 | C=CCOc1c(Cl)cc(CNc2ccc(N(C)C)cc2)cc1OC | inactive
10 | CC1CCN(S(=O)(=O)c2ccc3nc(N4CCN(c5ccccc5)CC4)ccc3c2)CC1 | 15.4 µM (active)
11 | Nc1nnc(CC(=O)N/N=C/c2ccc(-c3ccc(Cl)cc3Cl)o2)s1 | inactive
12 | COC(=O)C(C)Sc1ccc2nnc(-c3ccccc3)n2n1 (stereo not drawn) | inactive
13 | CC1C/C(=N\NC(N)=S)c2cc(Cl)ccc2S1 (stereo not drawn) | inactive
14 | Cc1cc(C)n2nc(C(=O)Nc3ccc4c(c3)OCCO4)nc2n1 | 8.68 µM (active)
15 | CN(C)c1ccc(NC(=O)C2C3C=CC(C3)C2C(=O)O)cc1 (stereo not drawn) | inactive
16 | O=C(O)CCSc1ccc2ccccc2n1 | 19.4 µM (active)
17 | Cn1c(N)c(C(=O)CSc2nnc(NC3CCCCC3)s2)c(=O)n(C)c1=O | inactive
18 | O=C(O)CCNc1ccc(NCCC(=O)O)c2c1C(=O)c1ccccc1C2=O | inactive
19 | Cc1ccc(C(=O)Nc2ccccc2C(N)=O)o1 | inactive

Row | Compound | Potency
20 | CCc1cc2cc3c(cc2nc1SCC(=O)Nc1nccs1)OCO3 | 21.8 µM (active)
21 | O=C(Nc1ccccc1C(=O)NCc1ccco1)c1ccco1 | inactive
22 | CN(CC(=O)Nc1ccccc1Cl)C(=O)COC(=O)Cc1c(F)cccc1Cl | inactive
23 | CCC(Sc1ccc2nnc(-c3cccnc3)n2n1)C(=O)OC (stereo not drawn) | 19.4 µM (active)
24 | Cc1ccc(CN(C)C(=O)c2ccccc2NC(=O)c2ccccc2)o1 | inactive
25 | CC(C)C(=O)Nc1ccc(Nc2ccccc2)cc1 | inactive
26 | COc1ccc(S(=O)(=O)Nc2ccccn2)c(C)c1C | inactive
27 | CCN(CC)S(=O)(=O)c1cccc(N=Nc2c(O)c3ccccc3oc2=O)c1 | 9.77 µM (active)
28 | Brc1ccc2ncnc(NCc3cccnc3)c2c1 | 48.9 µM (active)
29 | O=S(=O)(c1cccc(-c2cn3cccnc3n2)c1)N1CCOCC1 | 13.8 µM (active)
30 | CCOc1ccc2cc(C#N)c(SCC(=O)NC(C)CC)nc2c1 (stereo not drawn) | 6.9 µM (active)
31 | O=C(O)c1cccc(CSc2nnc(Cc3ccccc3)o2)c1 | inactive
32 | CCOC(=O)CNC(=O)CSc1nc2c(C)cccc2cc1CC | 19.4 µM (active)
33 | O=C(Nc1ccccc1C(=O)NCCc1ccc(O)cc1)c1ccco1 | inactive
34 | CC[n+]1ccc(/C=C/c2ccc(N(C)C)cc2)c2ccccc21 | inactive
35 | c1ccc(-c2nnc(-c3ccccn3)c(-c3ccccn3)n2)nc1 | inactive
36 | CN(C)CCCn1c(SCC(=O)Nc2nc(-c3cccc(Br)c3)cs2)nc2ccccc2c1=O | inactive
37 | CCc1ccc(-c2nc3ccc(Br)cc3c(C(=O)O)c2C)s1 | 6.15 µM (active)
38 | CN(C)S(=O)(=O)c1cccc(COc2ncnc3c(Cl)cc(Cl)cc23)c1 | 5.49 µM (active)
